The values that follow come from PubChem BioAssay (NCATS).

Results filed as inconclusive are left out. Where a call stands in place of a potency, no number is given. Active and inactive are the calls of the source. Unless noted, calls come from the whole dose curve; as a rule, active = well fitted curve in the direction sought with a large enough effect in the repeat runs; inconclusive = weak or mixed curves; inactive = no such curve, though single readings can be large; an effect the other way counts as inactive or inconclusive.

Assay [1] deals with Calcium and integrin-binding protein 1 (Homo sapiens) (UniProt Q99828). Nature of the assay: Primary qHTS for Identification of Calcium Integrin Binding Protein 1 (CIB1) Competitor (AID 1508620; active = well fitted curve in the direction sought with a large enough effect; an effect the other way counts as inactive or inconclusive). The note with it: CIB1-GST / FITC-alphaIIb peptide fluorescence polarization; series mostly up to 114 µM. A digest of the protocol: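 CIB1-GST (1 uM final) and compound incubated 15 min at room temperature before adding FITC-alphaIIb peptide tracer (100 nM final). Competition for binding read by fluorescence polarization (ex 480, em 540) after another 15 min at room temperature.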
Chain of Calcium and integrin-binding protein 1 (Homo sapiens) (Q99828 whole entry, looked up): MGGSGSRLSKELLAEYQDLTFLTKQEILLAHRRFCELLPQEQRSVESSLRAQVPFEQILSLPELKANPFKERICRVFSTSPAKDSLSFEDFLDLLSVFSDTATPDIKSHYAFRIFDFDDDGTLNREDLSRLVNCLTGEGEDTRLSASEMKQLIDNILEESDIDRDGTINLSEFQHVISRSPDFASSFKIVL
A general note: Quantitative high-throughput screening tests each substance at several concentrations.

Assay [2] has as its target Cytochrome P450 2D6 (Homo sapiens) (UniProt P10635). The assay is described as follows: Cytochrome P450 family 2 subfamily D member 6 (CYP2D6) small molecule antagonists: luciferase biochemical (cell-free) qHTS assay (AID 1645840). Note: nearly all actives have a fitted effect of over 55% in size. Conditions: P450-Glo CYP2D6 enzyme, luciferin luminescence, 1 h; series mostly up to 57.4 µM. An outline of the steps: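 P450-Glo CYP2D6 system: proluciferin substrate converted by enzyme to luciferin, read by luminescence proportional to activity. Enzyme-substrate mix with compound 10 min at room temperature, then NADPH regeneration 1 h before detection reagent.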
Potency is the fitted concentration of half-maximal effect.

Chain of Cytochrome P450 2D6 (Homo sapiens) (P10635 whole entry, looked up): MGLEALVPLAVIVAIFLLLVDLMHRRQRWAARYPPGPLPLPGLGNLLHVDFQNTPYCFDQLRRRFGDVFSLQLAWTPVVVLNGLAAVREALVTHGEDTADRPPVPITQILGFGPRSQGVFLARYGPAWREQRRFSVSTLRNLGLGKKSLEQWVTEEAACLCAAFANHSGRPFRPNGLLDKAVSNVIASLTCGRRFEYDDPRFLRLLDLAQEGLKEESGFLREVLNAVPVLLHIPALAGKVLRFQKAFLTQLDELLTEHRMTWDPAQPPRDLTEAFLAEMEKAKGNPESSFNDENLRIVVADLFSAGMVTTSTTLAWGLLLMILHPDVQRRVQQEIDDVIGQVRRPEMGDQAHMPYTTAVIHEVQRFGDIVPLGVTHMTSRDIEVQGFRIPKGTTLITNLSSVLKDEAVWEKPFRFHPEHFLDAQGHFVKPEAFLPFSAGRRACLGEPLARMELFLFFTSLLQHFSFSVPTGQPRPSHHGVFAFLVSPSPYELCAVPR

Consider `CN(C)C(=O)Nc1cc(-c2ccccc2)ccc1N(C)C`, for which the Potency entry in assay [1] and in assay [2] was “inactive” each time.
On to `Fc1ccc(N2CCCCC2)c(NC(=S)c2ccncc2)c1`, for which the Potency entry in assay [1] is “inactive”. In assay [2], the Potency is 1.69 µM (active).
For the compound `Cc1cc(C)nc(SCC(=O)Nc2ncc(Cc3cccc4ccccc34)s2)n1`, the Potency result in assay [1] and in assay [2] was “inactive” in each case.
On to `Cc1c(NC(=O)OCC2COCCN2)cn2ncnc(Nc3ccc4c(cnn4Cc4cccc(F)c4)c3)c12` (stereo not drawn), for which, in assay [1], the Potency result is “inactive”. Besides, in assay [2], the Potency is 21.3 µM (active).
For `CCN(CCNC(=O)Nc1ccccc1Br)c1cccc(C)c1`, the Potency entry in assay [1] was “inactive”. For the same compound, in assay [2], the Potency was 1.9 µM (active).
For the compound `CCn1c(=O)c(-c2ccc(-c3cncs3)cc2Cl)cc2cnc(Nc3ccc(N4CCN(C)CC4)cc3)nc21`, the Potency result in assay [1] and in assay [2] was “inactive” throughout.
Regarding `Cc1cc(C)cc(-c2cnc3cc(Cl)c(-c4cccc(O)c4)cc3c2OCCCN)c1`, the Potency entry in assay [1] was “inactive”. Moreover, the Potency in assay [2] was 7.56 µM (active).
As for `Cc1csc(N(C(=O)CSc2ccc(-c3ccccc3)nn2)C2CC2)n1`, the Potency result in assay [1] and in assay [2] was “inactive” each time.
`CC(=O)Nc1cccc(Nc2ncnc(N3CCC(OCc4ccc(OC(F)(F)F)cc4)CC3)n2)c1C`: the Potency entry in assay [1] and in assay [2] was “inactive” in each case.
Turning to `O=C(c1ccccn1)N(Cc1cccs1)C1(C(=O)NC2CCCCC2)CCCCC1`, the Potency result in assay [1] and in assay [2] was “inactive” throughout.
Turning to `CC1(NC(=O)c2ccc(C#Cc3cccc(F)c3)cn2)COC1`, the Potency result in assay [1] and in assay [2] was “inactive” each time.
As for `CCn1c(=O)n([C@H]2CCCN(c3nccc(-c4cc5ccccc5o4)n3)C2)c2ccccc21`, the Potency entry in assay [1] and in assay [2] was “inactive” each time.
Take `COc1ccc2nc(-c3cc(OC)c(OC)c(OC)c3)cc(C(=O)NCC(=O)Nc3ccc(C(C)=O)cc3)c2c1`: the Potency entry in assay [1] and in assay [2] was “inactive” in each case.
Consider `COc1ccc2nc3n[nH]c(C)c3c(NCCOCCO)c2c1`, for which the values for the Potency in assay [1] and in assay [2] were 50.1 µM (active) and 9.52 µM (active), respectively.
As to `Cc1ccc(N2CCN(CCC3NC(=O)c4ccccc43)CC2)cc1C` (stereo not drawn), the Potency entry in assay [1] and in assay [2] was “inactive” throughout.
As to `N#CC(CCCN1CCN(/N=C/c2cccnc2)CC1)(c1ccccc1)c1ccccc1`, the Potency result in assay [1] is “inactive”. For the same compound, in assay [2], the Potency is 0.849 µM (active).
The matching figures for `CC(C)c1noc(C2CCN(c3ncnc(Nc4ccc(S(C)(=O)=O)cc4F)c3[N+](=O)[O-])CC2)n1`: “inactive” and “inactive”.
The matching figures for `O=C(Nc1ccc2[nH]c(=O)oc2c1)C(=O)N1CCC(Cc2ccc(F)cc2)CC1`: “inactive” and 21.3 µM (active).
The matching figures for `O=c1[nH]c2ccc(C#CCN3CCC(Cc4ccccc4)CC3)cc2[nH]1`: “inactive” and 0.338 µM (active).
`Cc1c(C(=O)Nc2ccc(N3CCC(N4CCOCC4)CC3)c(C#N)c2)cnn1-c1ccc(Cl)cc1`: the Potency entry in assay [1] is “inactive”. For the same compound, the Potency in assay [2] is 12 µM (active).
The matching figures for `C=C(C)Cn1c(SCC(=O)c2cccs2)nc2sc3c(c2c1=O)CCCC3`: “inactive” and “inactive”.
Take `N#Cc1ccc(COC[C@H]2O[C@@H](n3c(NCc4ccc(Cl)c(Cl)c4)nc4c(N)ncnc43)[C@H](O)[C@@H]2O)cc1`: the Potency result in assay [1] is “inactive”. Further, the Potency in assay [2] was 10.7 µM (active).
With `CC(=O)NC[C@H]1CN(c2ccc(N3CCSCC3)c(F)c2)C(=O)O1`, the Potency result in assay [1] and in assay [2] was “inactive” throughout.
Regarding `O=C(NCCN1CCN(c2cccc3ccc(O)cc23)CC1)c1ccc(F)cc1`, the Potency result in assay [1] is “inactive”. Besides, in assay [2], the Potency was 0.0425 µM (active).
In the same order, the values of `CC#CC(=O)Nc1ccc2ncnc(Nc3cccc(Br)c3)c2c1` are “inactive” and “inactive”.
Turning to `O=C(Nc1ccc(Cl)cc1)C1CCCN(C(=O)c2cccc(-c3ccco3)c2)C1` (stereo not drawn), in assay [1], the Potency entry is “inactive”. In addition, the Potency in assay [2] was 13.5 µM (active).
Turning to `Cc1onc(-c2ccccc2)c1C(=O)N1CCN(c2ccc([N+](=O)[O-])cc2Cl)CC1`, in assay [1], the Potency result was “inactive”. Moreover, the Potency in assay [2] is 5.35 µM (active).
In the same order, the values of `COCCCNC(=O)c1ccc(Cn2c(=O)c3ccccc3n(Cc3ccc(C(C)C)cc3)c2=O)cc1` are “inactive” and “inactive”.
The matching figures for `CCCC(CCC)C(=O)Nc1ccn([C@@H]2O[C@H](CO)[C@@H](O)C2(F)F)c(=O)n1`: “inactive” and “inactive”.
Turning to `COc1cc2ncnc(Oc3ccc(CC(=O)Nc4cnn(C(C)C)c4)cc3)c2cc1OC`, the Potency result in assay [1] and in assay [2] was “inactive” each time.
Turning to `COCC(=O)NC/C=C/c1ccc2ncnc(Nc3ccc(Oc4ccc(C)nc4)c(C)c3)c2c1`, the Potency entry in assay [1] was “inactive”. In assay [2], the Potency was 10.7 µM (active).
In the case of `CN1CCN(S(=O)(=O)c2ccc(-c3cnc(N)c(C(=O)Nc4cccnc4)n3)cc2)CC1`, the Potency entry in assay [1] and in assay [2] was “inactive” throughout.
With `COc1ccc(OC)c(-c2ccc(NC(=O)c3ccncc3F)cc2)c1`, the Potency entry in assay [1] and in assay [2] was “inactive” each time.
Turning to `N#Cc1cc(C2=Nc3ccc(Br)cc3NC(=O)C2)ccn1`, the Potency result in assay [1] is “inactive”. Besides, in assay [2], the Potency is 0.477 µM (active).
Consider `CCOc1nc(NC(=O)Cc2cc(OC)ccc2OC)cc(N)c1C#N`, for which the Potency result in assay [1] and in assay [2] was “inactive” each time.
Turning to `NCCOc1cc(C(=O)Nc2cc(OCCN)c3ccccc3n2)nc(C(=O)Nc2cc(OCCN)c3ccccc3n2)c1`, the Potency result in assay [1] and in assay [2] was “inactive” each time.
In the case of `COC(=O)C(Cc1ccc(OCCn2c(=O)sc3cc(C(=O)c4ccccc4)ccc32)cc1)C(=O)OC`, the Potency result in assay [1] and in assay [2] was “inactive” in each case.
Consider `O=C(c1cc(Cc2n[nH]c(=O)c3ccccc23)ccc1F)N1CCCNCC1`, for which the Potency entry in assay [1] and in assay [2] was “inactive” each time.
With `O=C(NCCCN1CCOCC1)c1cnn2c(-c3ccccc3)cc(-c3ccccc3)nc12`, the Potency entry in assay [1] and in assay [2] was “inactive” in each case.
